# Compound activity as filed in PubChem.
# In the library only some 3% were active in any assay of this set; here they are far more common.
# CRE-bla Fsk: CRE-bla signaling modulation under forskolin stimulation; actives 2.5% (n = 71,000); CHO CRE-bla reporter (cAMP response element driving beta-lactamase), forskolin EC10, beta-lactamase ratio; Potency, µM (titrated, usually from 38.2 µM), usual class: activators; active = well fitted activation curve with a large enough effect in the signal ratio, with a control signal flat, not every such curve was filed as active; inconclusive = small, poorly fitted or top-dose-only effect, or effect the other way, or a change in a side signal; the % refers to the signal ratio
#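 Modulation of forskolin signalling: compounds in titration series added with EC10 NKH 477 to CHO cells carrying a CRE-driven beta-lactamase reporter, 3 h, 37C. CCF4 FRET ratio (460/530 nm, ex 405 nm) gives %activity and AC50.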
# IkB signaling: inhibitors of IkB signaling in ABC-DLBCL cells; actives 0.04% (n = 110,000); Potency, µM (highest dose often 57.1 µM); ABC-DLBCL IkBa-CBG/CBR dual luciferase ratio, 4 h; response scale: scaled: untreated 0%, proteasome inhibitor 100%; active = well fitted curve in the direction sought with a large enough effect in the signal ratio, not every such curve was filed as active; inconclusive = small, poorly fitted or top-dose-only effect, or a change in a side signal; the % refers to the signal ratio;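 also: the direction sought is a rising ratio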
#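 In this assay, an IκBα–CBG68 fusion accumulates when IKK-driven degradation is blocked; native CBR normalizes for cell number. OCI-Ly3 cells were treated 4 h with compound and doxycycline, then green and red light read after Chroma-Glo addition.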
# p53ts 32C tox: cytotoxicity in p53ts cells at permissive temperature; H1299-p53A138V at 32C, ATP luminescence viability, 24 h; actives 0.93% (n = 130,000); Potency, µM (titrated, usually from 46.1 µM), hits mostly cytotoxic; AID 924; also: nearly all actives have a fitted effect of over 55% in size
#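 Viability by ATPlite luminescence after 24 h compound treatment (up to 46 uM) at the permissive 32C. Cells are H1299 carrying p53 A138V. Scale runs from DMSO basal to 100 uM tamoxifen as full kill; AC50 from Hill fits.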
# p53ts 39C kill: cytotoxicity in p53ts cells at nonpermissive temperature; H1299-p53A138V viability at 39C, ATP luminescence, 24 h; Potency, µM (series often up to 46.1 µM), hits mostly cytotoxic; actives 1.5% (n = 130,000); AID 902; also: nearly all actives have a fitted effect of over 55% in size
# Peg3 imprint: induces erasure of genomic imprints in mouse ES cells. AID 1948. mouse ES Peg3-LacZ reporter, beta-gal luminescence, 40 h. actives 0.02% (n = 110,000). Potency, µM (titrated, usually from 60.7 µM), hits mostly activators
#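 Readout: BetaGlo luminescence (5 min, room temp) for LacZ from the normally silent maternal Peg3 allele in female Peg3LacZ-Neo ES cells. Cells 300/well, 40 h, 37C, 5% CO2. Data normalized per plate to negative controls.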
# Numbers stand for hits; i = inactive; ? = inconclusive; nt = not tested or not shown; ! = not active in a repeat; [ ] = remark or other dose. Unless noted, calls follow the shape of the dose curve; as a rule, active = well fitted curve in the direction sought with a large enough effect; inconclusive = small, poorly fitted or top-dose-only effect, or another doubt; inactive = no such curve, though single readings can be large; an effect the other way counts as inactive or inconclusive.
SMILES,CRE-bla Fsk,IkB signaling,p53ts 32C tox,p53ts 39C kill,Peg3 imprint
COCCCNC(=O)c1ccc2c(c1)nc1n2CCCCC1,nt,i,?,10µM,i[10.9 µM]
CCN(CC)c1ccc(NC(=O)c2ccco2)cc1,i,i,10µM,10µM,i
O=C(CSc1nc(-c2ccccc2)no1)N1CCN(c2ccccc2F)CC1,nt,?,i,i,i[10.9 µM]
CCOC(=O)c1sc(NC(=O)/C=C/c2ccc(OCC)cc2)c(C(=O)OCC)c1C,nt,i,i,i,i[10.9 µM]
Cc1ccc(-n2ncc3c(NC4CCCCC4)ncnc32)cc1C,nt,?,i,13µM,i[10.9 µM]
Cc1cc(C)n2cc(CSCc3ccccc3)nc2n1,nt,nt,nt,i,nt
CSc1ccc(CCNc2ncnc3onc(C)c23)cc1,nt,?,i,i,i[10.9 µM]
CC1N=C2c3ccccc3N=C(SCc3cc(=O)n4ccccc4n3)N2C1=O (centres undefined),12.6µM,i,i,i,i
O=C(CN1CCN(C2CCCCC2)CC1)c1ccc2cc[nH]c2c1,i,i,i,i,i
Cc1ccc(Cl)cc1N(C)C(=O)c1cc2ccc3cccnc3c2[nH]1,nt,?,i,25µM,i[10.9 µM]
COc1ccc(-c2cn3cccnc3n2)cc1NC(=O)c1ccc(Br)o1,2.51µM,i,i,i,i
CN(C)c1ncc2nc(-c3ccc(F)cc3)c(=O)n(CCc3ccccc3)c2n1,?,i[11.4 µM],i,i,i
COc1ccc(/C=C/C(=O)Nc2sc(C)c(C)c2C(=O)O)cc1,nt,i,2.51µM,i,i[10.9 µM]
COC1=CC(=O)C=C(OC)C1=O,nt,nt,?,16µM,i
CCOC(=O)c1c(OCC)[nH]c2c1cc(O)c1ccccc12,i,?,i,i,i
CCc1ccc(NS(=O)(=O)c2ccc3[nH]c4c(c3c2)CCCCCC4)cc1,nt,i,i,20µM,i[10.9 µM]
CCCCSc1nc2c(cnn2-c2ccc(Cl)cc2)c(=O)[nH]1,?,i,i,i,i
Cc1ccc(C(=O)C2CCNCC2)cc1,i,i,i,i,i
CN(C)c1ncc2nc(-c3ccccc3)c(=O)n(CCC#N)c2n1,2.5µM,i[11.4 µM],i,i,i
Cc1cccc(NC(=O)CSc2nnc3[nH]c(=O)cc(-c4ccccc4)n23)c1C,nt,i,i,1.3µM,i[10.9 µM]
O=c1c(-c2ccccc2)nc2cnc(Oc3cccc(Cl)c3)nc2n1C1CC1,?,i[11.4 µM],i,i,i
CSc1nc(N)nc(SCC(=O)C23CC4CC(CC(C4)C2)C3)c1C#N,nt,nt,i,i,nt
O=C(CSc1nnc2[nH]c(=O)cc(-c3ccccc3)n12)Nc1ccc(F)cc1F,nt,i,?,3.2µM,i[10.9 µM]
Nc1ccc2oc(-c3ccc4nc[nH]c4c3)nc2c1,nt,nt,8.9µM,14µM,nt
Cc1cc(C(C)(C)CC(C)(C)C)ccc1OCCOCC[N+](C)(C)Cc1ccccc1,i,i,25µM!,25µM!,i
SMILES,CRE-bla Fsk,IkB signaling,p53ts 32C tox,p53ts 39C kill,Peg3 imprint
CCOc1ccc(-c2cc3c(=O)n(CC(=O)NCc4ccc(C)cc4)ccn3n2)cc1,nt,i,i,i,i[10.9 µM]
Clc1ccc(-c2nnc3sc(-c4ccco4)nn23)c(Cl)c1,?,i,i,i,i
CCCCCn1c(=O)[nH]c2cc(C(=O)NC(C)CC)ccc2c1=O (centres undefined),nt,?,i,i,i[10.9 µM]
O=C(Cn1ncc2ccc(Cl)cc21)NCc1ccc(F)cc1,nt,i,i,i,i[10.9 µM]
COc1ccccc1-c1nc2c(c(SCc3cc(C)ccc3C)n1)Cc1c(CO)cnc(C)c1O2,nt,i,i,i,i[10.9 µM]
Clc1cccc(N2CCN(c3ncnc4c3nc3n4CCCCC3)CC2)c1,nt,?,?,13µM,i[10.9 µM]
Cc1cc(NCCCN2CCOCC2)n2ncc(-c3ccccc3)c2n1,?,i,i,i,i
CCOC(=O)CC(NC(=O)CCc1c(C)nc2c(c(C)nn2-c2ccc(C)c(C)c2)c1C)c1ccc(C)cc1 (centres undefined),nt,?,i,i,i[10.9 µM]
Cc1ccccc1NC(=O)c1nc[nH]c1C(=O)NCc1ccccc1,13µM,?,i,i,i
CC(=O)Nc1cccc(NC(=O)CSc2ncc(-c3ccc(Cl)cc3)n2Cc2ccco2)c1,?,?,?,12.6µM,i
COc1ccc2c(CSc3nc4nc(C)cc(C)n4n3)cc(=O)oc2c1,10µM,i,i,i,i
Cc1cccc(-n2ncc3c(NC4CCCCC4)ncnc32)c1,?,i,10µM,16µM,i
CCOc1ccc(CN2CCN(Cc3ccc4c(c3)c3ccccc3n4CC)CC2)cc1,nt,?,i,?,i[10.9 µM]
COc1ccc(NC(=O)CC2C(=O)N(c3ccc(C)cc3)C(=O)N2CCc2ccccc2)cc1 (centres undefined),nt,?,i,i,i[10.9 µM]
O=C(COc1ccc(Cl)cc1Cl)Nc1ccc(Cl)cn1,i,i,5.01µM,5.01µM,i
COc1ccc(-c2cc(C(=O)OCC(=O)N3CCCC3)c3ccccc3n2)cc1,?,?,13µM,6.3µM,i
CCSc1nc2c(cnn2-c2ccc(C)cc2)c(=O)[nH]1,10µM,i,i,i,i
O=C(NC1CCCC1)c1ccc2c(=O)n(Cc3ccccc3)c(SCc3ccccc3)nc2c1,nt,?,i,i,i[10.9 µM]
Cn1c(=O)c(-c2ccc(Cl)cc2)nc2cnc(Oc3ccccc3)nc21,3.2µM,i[11.4 µM],i,i,nt
C=CCNC(=O)c1c(N)n(-c2ccc3c(c2)OCO3)c2nc3ccccc3nc12,1µM,i,i,i,i
CC(C)(C)OC(=O)N1CCC(c2c(C(=O)NCCCN3CCc4ccccc4C3)cnn2-c2ccccc2)CC1,nt,?,i,i,i[10.9 µM]
CCc1ccccc1NC(=O)CN1CCCN(Cc2cc(C)ccc2C)S1(=O)=O,nt,?,i,i,i[10.9 µM]
c1ccc(Nc2ccccc2Nc2ccccn2)nc1,i,i,i,i,i
CCn1c(=O)c(C(=O)NCCCO)c(O)c2ccccc21,10µM,i,i,i,i
Fc1ccc(CNc2cc(-c3ccccc3)nc3nncn23)cc1,nt,?,i,i,i[10.9 µM]
SMILES,CRE-bla Fsk,IkB signaling,p53ts 32C tox,p53ts 39C kill,Peg3 imprint
CCCNC(=O)c1ccc2c(c1)nc1n2CCCCC1,nt,?,13µM,6.3µM,i[10.9 µM]
COc1cc(-c2c(C#N)c(N)nc3c2c(C)nn3-c2ccc(C)c(C)c2)cc(OC)c1OC,2.51µM,i,i,i,i
Cc1ccc2nc(-c3ccc(NC(=O)c4ccc(S(C)(=O)=O)cc4)cc3)sc2c1,nt,i,i,i,?
COc1ccc(-c2nc(C(N)=O)c3[nH]c(=O)n(-c4cccc(Cl)c4)c3n2)cc1OC,?,i,?,?,i
Cc1nn(-c2ccc(F)cc2)c2nc(N)c(C#N)c(-c3cccs3)c12,7.94µM,i,i,i,i
CCn1c2ccccc2c2nnc(SCc3ccccc3)nc21,3.2µM,?,i,i,i
COc1ccc(-c2nc3cnc(N4CCOCC4)nc3n(C3CC3)c2=O)cc1,1.3µM,i[11.4 µM],i,i,i
COCCn1c(-c2ccc(Cl)cc2)cnc1SCC(=O)NCc1cccs1,i,?,?,25.1µM,i
CCn1c(=O)c(C(=O)NCc2ccc(OC)c(OC)c2)c(O)c2ccccc21,1.6µM,?,i,i,i
CCN(Cc1ccccc1)C(=O)Cn1c(=O)n(-c2ccccc2)c(=O)c2c1c1cc(C)ccc1n2C,nt,i,i,i,i[10.9 µM]
COc1ccccc1NC(=O)CSc1oc(-c2ccco2)nc1S(=O)(=O)c1ccc(C)cc1,nt,?,i,i,i[10.9 µM]
